Reference: the supplement of paper PMC10849652
Targets with a hit are over-represented here; the source holds about 7,900 in all. About 0.6% of all pairs of compound and target were hits.

Key:
Assay in all cases: log2 fold change, soluble protein after heating vs DMSO (PISA); higher = thermal stabilisation; K562 cells, 10 uM, 30 min; active = over 0.2 and 3.5 SD of the protein, either way, in both replicates (recomputed)
[1] = compound: C1=CC=C(C=C1)[C@H](COC2=CC3=C(C=C2)NC(=O)N3)NC(=O)C4=CC=CN(C4=O)CC5=CC(=C(C=C5)F)F
How it was run: (§1)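 Values are thermal stability changes relative to control samples and are taken from duplicates. They are stated as log2 fold changes. Before quantification by TMTpro 16plex LC-MS/MS with equalised channel sums, K562 cells at 2×10^6 cells/mL were treated with 10 μM compound for 30 min, heated in aliquots for 3 min across 48°C-58°C, pooled, extracted in PBS with 0.5% NP-40 at 4°C, and centrifuged at 21,000xg for 90 min to give the soluble supernatant.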

[2] = compound: CC1=C(SC2=C1C(=N[C@H](C3=NN=C(N32)C)CC(=O)N)C4=CC=C(C=C4)Cl)C
How it was run: as §1

[3] = compound: CC1=C2C(=CC=C1)N=C(N(C2=O)C3=CC=CC=C3C)CN4C=NC5=C(N=CN=C54)N
How it was run: as §1

[4] = compound: Cc1sc2c(c1C)C(c1ccc(Cl)cc1)=N[C@@H](CC(=O)OC(C)(C)C)c1nnc(C)n1-2
How it was run: as §1

[5] = compound: c1ccc([C@@H]2C[C@H]2NC2CCNCC2)cc1
How it was run: as §1

Measured: log2 fold change

ALG11 (UniProt Q2TAA5)
UniProt Q2TAA5, sequence (Q2TAA5 whole entry, looked up): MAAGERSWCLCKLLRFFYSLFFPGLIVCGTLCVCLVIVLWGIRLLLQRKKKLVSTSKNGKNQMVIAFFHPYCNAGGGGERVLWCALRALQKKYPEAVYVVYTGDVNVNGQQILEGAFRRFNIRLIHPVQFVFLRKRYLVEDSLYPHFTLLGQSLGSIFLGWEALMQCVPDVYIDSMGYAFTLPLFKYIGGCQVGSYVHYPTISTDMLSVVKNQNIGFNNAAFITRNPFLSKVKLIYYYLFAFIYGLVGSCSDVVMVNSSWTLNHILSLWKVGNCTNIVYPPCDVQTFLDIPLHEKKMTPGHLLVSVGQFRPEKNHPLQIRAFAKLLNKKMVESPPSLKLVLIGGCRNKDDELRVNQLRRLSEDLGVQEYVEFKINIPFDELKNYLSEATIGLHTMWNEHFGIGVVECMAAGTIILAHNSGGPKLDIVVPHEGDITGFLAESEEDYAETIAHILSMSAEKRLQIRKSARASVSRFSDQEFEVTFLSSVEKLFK
inactive: [1] 0.001 | [2] 0.085 | [3] 0.144 | [4] -0.051 | [5] -0.021

ASS1 (UniProt P00966)
UniProt P00966, sequence (P00966 whole entry, looked up): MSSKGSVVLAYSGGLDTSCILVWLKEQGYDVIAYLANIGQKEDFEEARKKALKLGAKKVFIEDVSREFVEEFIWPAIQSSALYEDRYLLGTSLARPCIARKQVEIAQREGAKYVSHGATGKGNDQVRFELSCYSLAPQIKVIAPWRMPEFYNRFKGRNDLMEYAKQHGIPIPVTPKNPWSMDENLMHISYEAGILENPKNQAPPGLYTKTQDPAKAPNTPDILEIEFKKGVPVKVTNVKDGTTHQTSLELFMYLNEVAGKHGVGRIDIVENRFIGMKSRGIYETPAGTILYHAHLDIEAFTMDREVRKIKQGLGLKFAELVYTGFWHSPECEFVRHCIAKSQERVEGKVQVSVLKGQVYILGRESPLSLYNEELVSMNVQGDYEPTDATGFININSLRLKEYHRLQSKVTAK
inactive: [1] -0.099 | [2] -0.036 | [3] 0.032 | [4] -0.141 | [5] -0.146

ATP2A3 isoform 2 (UniProt Q93084)
inactive: [1] -0.01 | [2] 0.035 | [3] 0.036 | [4] -0.002 | [5] 0.01

ATP7B (UniProt P35670)
inactive: [1] 0 | [2] 0.094 | [3] 0.014 | [4] 0.022 | [5] 0.076

BMP2K (UniProt Q9NSY1)
UniProt Q9NSY1, sequence (Q9NSY1 whole entry, looked up): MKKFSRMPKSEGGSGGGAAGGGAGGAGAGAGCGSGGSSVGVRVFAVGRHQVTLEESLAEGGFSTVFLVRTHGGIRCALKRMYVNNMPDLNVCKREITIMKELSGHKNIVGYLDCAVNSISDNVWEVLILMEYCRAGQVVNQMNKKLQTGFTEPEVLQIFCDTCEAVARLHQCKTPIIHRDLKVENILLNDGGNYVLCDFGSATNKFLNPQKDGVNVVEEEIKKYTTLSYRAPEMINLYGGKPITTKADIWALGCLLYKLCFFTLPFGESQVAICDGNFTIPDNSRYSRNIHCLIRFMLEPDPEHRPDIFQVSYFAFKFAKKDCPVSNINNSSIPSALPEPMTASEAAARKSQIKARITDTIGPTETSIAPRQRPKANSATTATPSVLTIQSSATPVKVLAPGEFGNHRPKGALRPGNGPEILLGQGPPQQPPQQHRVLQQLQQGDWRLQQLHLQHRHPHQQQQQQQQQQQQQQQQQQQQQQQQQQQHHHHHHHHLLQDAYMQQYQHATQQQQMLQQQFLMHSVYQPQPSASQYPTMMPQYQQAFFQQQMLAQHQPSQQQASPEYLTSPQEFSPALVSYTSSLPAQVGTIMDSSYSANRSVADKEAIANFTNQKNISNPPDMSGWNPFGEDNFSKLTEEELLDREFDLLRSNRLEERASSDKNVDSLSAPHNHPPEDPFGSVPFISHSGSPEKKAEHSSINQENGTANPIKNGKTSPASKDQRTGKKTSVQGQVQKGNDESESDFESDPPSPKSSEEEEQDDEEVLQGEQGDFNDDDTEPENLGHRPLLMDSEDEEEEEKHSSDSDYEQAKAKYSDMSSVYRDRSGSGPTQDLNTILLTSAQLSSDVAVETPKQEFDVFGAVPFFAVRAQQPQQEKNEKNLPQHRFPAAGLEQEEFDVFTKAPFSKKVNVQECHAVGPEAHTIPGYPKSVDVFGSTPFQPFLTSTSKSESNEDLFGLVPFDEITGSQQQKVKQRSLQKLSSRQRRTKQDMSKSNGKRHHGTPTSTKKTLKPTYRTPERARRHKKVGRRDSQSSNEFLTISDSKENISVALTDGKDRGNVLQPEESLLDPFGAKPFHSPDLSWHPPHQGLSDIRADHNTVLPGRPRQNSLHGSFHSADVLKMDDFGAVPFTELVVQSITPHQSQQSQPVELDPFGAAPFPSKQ
inactive: [1] 0.015 | [2] 0 | [3] -0.018 | [4] 0.035 | [5] -0.001

APLP2 (UniProt Q06481)
inactive: [1] 0.003 | [2] -0.003 | [3] 0 | [4] 0.036 | [5] 0.038

AFG1L (UniProt Q8WV93)
UniProt Q8WV93, sequence (Q8WV93 whole entry, looked up): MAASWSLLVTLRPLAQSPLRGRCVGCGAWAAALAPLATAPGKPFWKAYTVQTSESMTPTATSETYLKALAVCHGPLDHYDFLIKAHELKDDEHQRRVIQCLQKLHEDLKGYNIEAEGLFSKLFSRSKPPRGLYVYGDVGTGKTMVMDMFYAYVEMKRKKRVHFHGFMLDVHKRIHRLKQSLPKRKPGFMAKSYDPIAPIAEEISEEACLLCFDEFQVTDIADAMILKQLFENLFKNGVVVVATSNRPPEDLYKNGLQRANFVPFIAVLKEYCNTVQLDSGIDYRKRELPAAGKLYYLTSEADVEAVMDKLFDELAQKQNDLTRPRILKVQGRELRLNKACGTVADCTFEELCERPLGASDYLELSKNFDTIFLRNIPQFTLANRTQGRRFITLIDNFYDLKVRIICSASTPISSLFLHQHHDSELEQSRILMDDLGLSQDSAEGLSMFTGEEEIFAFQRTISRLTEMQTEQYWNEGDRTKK
inactive: [1] 0.025 | [2] 0.096 | [3] -0.008 | [4] -0.074 | [5] -0.129

ALDH1B1 (UniProt P30837)
UniProt P30837, sequence (P30837 whole entry, looked up): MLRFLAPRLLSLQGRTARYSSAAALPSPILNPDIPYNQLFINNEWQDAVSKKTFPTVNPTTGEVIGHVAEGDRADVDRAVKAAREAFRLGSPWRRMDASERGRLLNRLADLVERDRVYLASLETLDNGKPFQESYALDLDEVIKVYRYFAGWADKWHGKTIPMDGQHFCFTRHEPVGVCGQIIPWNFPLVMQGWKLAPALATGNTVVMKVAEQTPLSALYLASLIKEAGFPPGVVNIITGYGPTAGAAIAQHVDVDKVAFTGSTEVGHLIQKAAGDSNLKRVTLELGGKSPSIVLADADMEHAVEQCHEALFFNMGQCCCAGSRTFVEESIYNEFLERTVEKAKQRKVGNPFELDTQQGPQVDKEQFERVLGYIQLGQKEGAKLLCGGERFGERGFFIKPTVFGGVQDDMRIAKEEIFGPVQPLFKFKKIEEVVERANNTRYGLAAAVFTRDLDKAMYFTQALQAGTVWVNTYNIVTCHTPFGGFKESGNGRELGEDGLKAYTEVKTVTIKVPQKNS
inactive: [1] 0.037 | [2] 0.064 | [3] 0.013 | [4] -0.047 | [5] 0.009

BYSL (UniProt Q13895)
UniProt Q13895, sequence (Q13895 whole entry, looked up): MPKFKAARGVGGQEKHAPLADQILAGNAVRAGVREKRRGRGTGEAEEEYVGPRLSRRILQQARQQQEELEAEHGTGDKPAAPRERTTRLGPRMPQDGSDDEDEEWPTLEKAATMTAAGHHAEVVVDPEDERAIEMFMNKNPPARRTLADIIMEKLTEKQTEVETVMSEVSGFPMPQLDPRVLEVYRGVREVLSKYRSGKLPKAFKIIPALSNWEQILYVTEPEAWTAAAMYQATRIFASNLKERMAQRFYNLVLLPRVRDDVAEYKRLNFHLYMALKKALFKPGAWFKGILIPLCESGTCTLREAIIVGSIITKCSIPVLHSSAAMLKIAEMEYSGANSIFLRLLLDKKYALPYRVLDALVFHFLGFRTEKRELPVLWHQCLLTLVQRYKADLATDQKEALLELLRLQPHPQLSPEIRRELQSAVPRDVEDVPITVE
inactive: [1] 0.001 | [2] -0.085 | [3] -0.09 | [4] 0.02 | [5] -0.042

AMFR (UniProt Q9UKV5)
UniProt Q9UKV5, sequence (Q9UKV5 whole entry, looked up): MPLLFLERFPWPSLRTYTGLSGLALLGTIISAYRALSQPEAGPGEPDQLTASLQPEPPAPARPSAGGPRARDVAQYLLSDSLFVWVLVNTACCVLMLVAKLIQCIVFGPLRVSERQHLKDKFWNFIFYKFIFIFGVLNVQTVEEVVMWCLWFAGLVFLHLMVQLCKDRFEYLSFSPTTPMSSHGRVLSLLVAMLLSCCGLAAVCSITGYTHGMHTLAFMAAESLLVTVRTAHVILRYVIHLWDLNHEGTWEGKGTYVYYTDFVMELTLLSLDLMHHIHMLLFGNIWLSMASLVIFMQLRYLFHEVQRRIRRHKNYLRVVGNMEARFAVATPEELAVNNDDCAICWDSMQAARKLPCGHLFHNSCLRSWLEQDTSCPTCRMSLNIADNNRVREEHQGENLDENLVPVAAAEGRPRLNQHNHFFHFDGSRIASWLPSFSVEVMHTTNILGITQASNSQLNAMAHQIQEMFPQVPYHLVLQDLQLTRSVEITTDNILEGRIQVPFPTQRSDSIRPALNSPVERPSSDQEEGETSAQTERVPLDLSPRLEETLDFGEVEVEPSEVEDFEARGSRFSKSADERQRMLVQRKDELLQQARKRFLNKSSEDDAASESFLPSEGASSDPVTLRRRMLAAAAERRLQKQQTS
inactive: [1] -0.043 | [2] -0.004 | [3] 0.023 | [4] 0.024 | [5] -0.046

ANKRD29 (UniProt Q8N6D5)
UniProt Q8N6D5, sequence (Q8N6D5 whole entry, looked up): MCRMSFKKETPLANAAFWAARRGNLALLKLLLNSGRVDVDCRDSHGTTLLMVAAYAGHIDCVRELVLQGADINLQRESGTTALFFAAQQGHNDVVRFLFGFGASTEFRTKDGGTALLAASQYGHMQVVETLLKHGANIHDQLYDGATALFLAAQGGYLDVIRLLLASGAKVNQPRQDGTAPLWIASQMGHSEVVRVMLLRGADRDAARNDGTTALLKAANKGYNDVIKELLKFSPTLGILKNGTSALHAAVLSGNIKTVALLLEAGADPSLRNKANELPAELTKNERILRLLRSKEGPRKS
inactive: [1] -0.012 | [2] 0.199 | [3] 0.248 | [4] -0.029 | [5] -0.079
